Activity calls are given as the source filed them. The calls were made as follows: active = hit-call score of the fitted dose curve at least 0.9, where 1 is the maximum; inactive = score below 0.9.
Experiment: ATG_E_Box_CIS: Attagene CIS-FACTORIAL HepG2 Assay for human Enhancer Box (E-box) (AID 2282936)
Conditions: HepG2 E-box cis-reporter transcription, actives raise or lower the signal
Procedure: ATG_CIS is a cell-based, multiplexed-readout assay that uses HepG2, a human liver cell line, with measurements taken at 24 hours after chemical dosing in a 24-well plate.ATG_E_Box_CIS is one of 52 assay component(s) measured or calculated from the ATG_CIS assay. It is designed to make measurements of mRNA induction, a form of inducible reporter, as detected with fluorescence intensity signals by Reverse transcription polymerase chain reaction (RT-PCR) and Capillary electrophoresis technology.Data from the assay component ATG_E_Box_CIS was analyzed into 1 assay endpoint. This assay endpoint, ATG_E_Box_CIS, was analyzed with bidirectional fitting relative to DMSO as the negative control and baseline of activity. Using a type of inducible reporter, measures of mRNA for gain or loss-of-signal activity can be used to understand the reporter gene at the transcription factor-level as they relate to the gene USF1. Furthermore, this assay endpoint can be referred to as a primary readout, because this assay has produced multiple assay endpoints where this one serves a reporter gene function. To generalize the intended target to other relatable targets, this assay endpoint is annotated to the dna binding intended target family, where the subfamily is basic helix-loop-helix protein.
Human liver HepG2 cells are transiently transfected with multiple reporter transcription units (MRTUs) in 6-well plates using FuGene 6 reagent (Roche; 3 ml FuGene/1 mg DNA). The MRTU constructs are regulated by a cis-regulating element (promoter). […] A major difference between the CIS and TRANS system is that in CIS activities of endogenous TFs are measured, whereas the TRANS assay evaluates changes in activities of exogenous, chimeric NR-Gal4 proteins. […] At the end of 24 hour incubation, total RNA was isolated using TriZol reagent (Invitrogen). The isolated RNA is then reverse-transcribed using oligo(dT) primer and Mo-MLV reverse transcriptase (Invitrogen) with DNAse I (Ambion) treatment for 30 min. The one-tenth of the produced cDNA was amplified by PCR using Taq DNA polymerase (Invitrogen) and two reporter sequence-specific primers. The PCR products were fluorescently labeled by primer extension with 6-arboxyfluorescein (6-FAM) 5'-labeled reporter sequence-specific primer (2 min at 95 C, 20 s at 68 C and 10 min at 72 C) and these products were digested with 5U of HpaI (New England Biolabs) for 2h at 37 C. The fragments were purified using Qiaquick PCR columns (Qiagen), analyzed on an ABI 3130xL genetic analyzer (Applied Biosystems) with peak positions identified by using a set of X-rhodamine (ROX)-labeled MapMarker1000 molecular weight standards (BioVentures). The raw capillary electrophoresis data was processed using Attagraph software (Attagene).

outcome, inactive:
O=C(c1ccc(O)cc1)c1ccc(O)cc1O
O=C(c1ccccc1)c1ccc(O)c(O)c1O
O=C(O)C(c1ccc(Cl)cc1)c1ccc(Cl)cc1
CCCCCCOc1cc(C)c(O)c(C)c1C
Nc1ccc(Oc2ccc(N)c(N)c2)cc1
Cc1cc(C)c(C)c(O)c1
CC(=O)OCC(C)OC(C)=O (stereo not given)
CC(C)CC(O)Cc1ccccc1 (stereo not given)
CC1=Nc2ccc3ccccc3c2C1(C)C
Cc1cc(C)c(C)c(C)c1
C=CC(=O)NC(C)(C)CS(=O)(=O)O
C=C(C)C(=O)OCC(C)C
OC1CCCCCCCCCCC1
c1c[nH]cn1
COc1cc(NC(=O)CC(C)=O)c(OC)cc1Cl
C/C=C\C/C=C/CCCCCCCCOC(C)=O
Cc1cccc(N)n1
Cc1cc(C)c(C(=O)O)c(C)c1
COC(=O)c1cc(Cl)ccc1[N+](=O)[O-]
COCCOCCOCCOCCOC
O=C1C=CC(=O)O1
Cc1cccc(N(C)C(=S)Oc2ccc3ccccc3c2)c1
O=[N+]([O-])c1ccc(CO)cc1
OCCc1ccncc1
OC1CCCC1
CC1=CC[C@H]2C[C@@H]1C2(C)C
CCCCCCCCCCCCCOP(=O)(O)O
C=C(C)C(=O)OCCO
O=C1CCCCCCCCCCC(=O)OCCO1
CC(C)(Oc1ccc(C2CC2(Cl)Cl)cc1)C(=O)O (stereo not given)
C[Si](C)O[Si](C)(C)O[Si](C)(C)O[Si](C)C
CCOC(=O)NNc1nncc2ccccc12
COc1ccc([C@@H]2CC(=O)c3c(O)cc(O[C@@H]4O[C@H](CO[C@@H]5O[C@@H](C)[C@H](O)[C@@H](O)[C@H]5O)[C@@H](O)[C@H](O)[C@H]4O)cc3O2)cc1OC
O=C(C(Cl)Cl)N1CCOC12CCCCC2
O=C(O)CCCC[C@@H]1SC[C@@H]2NC(=O)N[C@@H]21
CCCOCCOCCOCCO
C=C[C@](C)(O)CC[C@@H]1[C@@]2(C)CCCC(C)(C)[C@@H]2CC[C@@]1(C)O

AC50, active:
CN(C)c1ccc(C(=N)c2ccc(N(C)C)cc2)cc1 56.6 µM
COC(=O)C1=C(C)NC(C)=C(C(=O)OCC(C)C)C1c1ccccc1[N+](=O)[O-] (stereo not given) 18.6 µM
CCC(=O)Oc1ccc(/C(CC)=C(\CC)c2ccc(OC(=O)CC)cc2)cc1 20.4 µM
